Most compounds without a hit are left out; they make up all but 3.3% or so of the library.
Tb PYK inh = blocks Trypanosoma brucei pyruvate kinase. Q57TT1. Potency, µM (highest dose often 76.8 µM), inactives show top-dose activity, negative = inhibition, actives largely listed as inhibitors. 0.12% of 410,000 active. TbPYK enzyme, Kinase-Glo Plus ATP luminescence, 45 min; note: % is set by controls: 0 for no effect and ±100 for the full control effect; nearly all actives have a fitted effect of over 50% in size
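Luminescent Kinase-Glo Plus end-point after 45 min room-temperature reaction of T. brucei pyruvate kinase started with 130 uM ADP (final). Buffer TEA 50 mM pH 7.2 with KCl, MgCl2, BSA, Tween-20; titration-based qHTS with fitted concentration-effect curves.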
Sm TGR inh = blocks Schistosoma mansoni thioredoxin glutathione reductase; 3% of 360,000 active; Potency, µM (top dose mostly 114 µM), without a hit: at the highest dose activity change, negative = inhibition, usual class: inhibitors; AID 485364; purified TGR, DTNB reduction, TNB absorbance 405 nm; note: % is set by controls: 0 for no effect and ±100 for the full control effect; nearly all actives have a fitted effect of over 60% in size
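TGR 20 nM + NADPH 100 uM (dispensed conc.), cpd preinc 15 min RT; start with NADPH (500 uM addition) then DTNB (15 mM addition). Kinetic TNB absorbance, 405 nm filter. Four-parameter Hill fit across titration.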
SARS PLP yeast = SARS-CoV PLP inhibition in yeast. S. cerevisiae expressing SARS-CoV PLpro, growth rescue. Potency, µM (series often up to 32.9 µM), for inactives: top-dose activity, positive = growth rescue, usual class: activators. 0.19% of 330,000 active; calls by dose curve; note: 0% is about no effect; nearly all actives have a fitted effect of over 55% in size
AmpC detergent = AmpC beta-lactamase inhibition with detergent present; Potency, µM (highest dose often 114 µM), for the others: at the top dose activity change, negative = inhibition, actives largely listed as inhibitors; AID 485294; P00811; 0.041% of 370,000 active; AmpC hydrolysis of nitrocefin, absorbance 480 nm, 0.01% Triton;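 note: 0% = no-compound wells and -100% = no-enzyme wells; nearly all actives have a fitted effect of over 25% in size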
Target sequence (P00811 whole entry, looked up): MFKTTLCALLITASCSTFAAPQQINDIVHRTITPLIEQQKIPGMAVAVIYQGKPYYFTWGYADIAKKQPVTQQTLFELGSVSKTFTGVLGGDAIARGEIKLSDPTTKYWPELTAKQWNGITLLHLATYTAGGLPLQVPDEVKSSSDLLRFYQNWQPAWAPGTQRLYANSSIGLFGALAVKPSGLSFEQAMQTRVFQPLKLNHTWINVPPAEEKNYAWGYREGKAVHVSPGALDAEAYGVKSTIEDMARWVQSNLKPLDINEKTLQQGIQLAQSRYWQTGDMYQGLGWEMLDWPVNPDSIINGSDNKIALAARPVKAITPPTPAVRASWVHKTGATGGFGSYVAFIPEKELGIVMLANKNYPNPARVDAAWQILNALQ
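20 mM phosphate pH 7.0 + 0.01% (detergent screen) or 0.0001% Triton X-100; 5.3 nM AmpC reagent; cpd preinc 15 min RT; nitrocefin (800 uM stock) to start; A480 q20 s × 4 min; Activity was normalised to no-enzyme and no-compound control wells.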
RE007 growth inh = less growth of the S. pombe RE007 Vpr strain | AID 651644 | 0.21% of 360,000 active | Potency, µM (titrated, usually from 92.2 µM), inactives show at the highest dose activity change, negative = less growth, usual class: inhibitors | S. pombe RE007 Vpr strain, BacTiter-Glo ATP luminescence, 24 h; active = well fitted falling curve with a large enough effect; inconclusive = small, poorly fitted or top-dose-only effect; inactive = no such curve, though single readings can be large or run the other way; note: % is set by controls: 0 for no effect and ±100 for the full control effect; nearly all actives have a fitted effect of over 50% in size
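Fission yeast RE007 carrying one integrated HIV-1 vpr copy, seeded at OD 0.01 in PMG+AL medium with 23 nL pinned compound. Grown 24 h at 30 degrees; viability read by BacTiter-Glo luminescence after 5 min.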
AmpC inh no detg = AmpC beta-lactamase inhibition without detergent. P00811. AmpC nitrocefin hydrolysis, absorbance 480 nm, 0.0001% Triton. AID 485341. 0.52% of 330,000 active. Potency, µM (series often up to 57.1 µM), inactives show at the highest dose activity change, negative = inhibition, actives largely listed as inhibitors;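 note: plate controls were no compound for no effect and no enzyme for full effect; nearly all actives have a fitted effect of over 20% in size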
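AmpC (5.3 nM in the dispensed reagent) in 20 mM phosphate pH 7.0 with 0.01% (detergent screen) or 0.0001% Triton X-100 was preincubated with compounds for 15 min at room temperature. Nitrocefin was then added from an 800 uM solution, and hydrolysis was followed at 480 nm.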
* marks the source's active call; other numbers are inactive results; ! = a repeat was not active; [ ] = dose if it differs, or a comment. Unless noted, calls come from the whole dose curve; as a rule, active = well fitted curve in the direction sought with a large enough effect; inconclusive = small, poorly fitted or top-dose-only effect, or another doubt; inactive = no such curve, though single readings can be large; an effect the other way counts as inactive or inconclusive. Potency is the fitted concentration of half-maximal effect.

How did CCOc1cccc(-c2cc(C(=O)Nc3ccon3)c3ccccc3n2)c1 do in these assays?
Tb PYK inh: -5%; Sm TGR inh: -5%; SARS PLP yeast: -2%; AmpC detergent: -2%; RE007 growth inh: -5%; AmpC inh no detg: 18µM*

How did CCC(=O)Nc1nc2c(s1)COc1ccccc1-2 do in these assays?
Tb PYK inh: -3%; Sm TGR inh: -1%; SARS PLP yeast: -11%; AmpC detergent: 4%; RE007 growth inh: 16%; AmpC inh no detg: 2.8µM*

How did O=C1c2cc([N+](=O)[O-])cc3cc([N+](=O)[O-])cc(c23)C(=O)N1c1ccccn1 do in these assays?
Tb PYK inh: -2%; Sm TGR inh: 50µM*; SARS PLP yeast: 24%; AmpC detergent: -1%; RE007 growth inh: 0%; AmpC inh no detg: -23%

Results for CCOC(=O)C1CCCN(CC(=O)c2ccc(F)cc2)C1 (stereo not drawn) ?
Tb PYK inh: 3%; Sm TGR inh: 18µM*; SARS PLP yeast: 1%; AmpC detergent: -2%; RE007 growth inh: -6%; AmpC inh no detg: -15%

What do the screens show for `O=C(c1ccco1)N1CCN(S(=O)(=O)Cc2ccccc2Cl)CC1`?
Tb PYK inh: -11%; Sm TGR inh: 32µM*; SARS PLP yeast: 0%; AmpC detergent: -11%; RE007 growth inh: 12%; AmpC inh no detg: -9%[2.29 µM]

Results for CCC(Sc1ncccc1C(=O)OCCN1CCCC1=O)C(=O)NCc1ccco1 (stereo not drawn) ?
Tb PYK inh: -7%; Sm TGR inh: 45µM*; SARS PLP yeast: 12%; AmpC detergent: -5%; RE007 growth inh: 14%; AmpC inh no detg: 74%

How did CCOc1ccccc1OCC(=O)NCc1ccco1 do in these assays?
Tb PYK inh: -7%; Sm TGR inh: 20µM*; SARS PLP yeast: -2%; AmpC detergent: -1%; RE007 growth inh: 6%; AmpC inh no detg: -2%

What do the screens show for `c1ccc2c(Nc3nnc(-c4ccncc4)s3)cccc2c1`?
Tb PYK inh: -4%; Sm TGR inh: 1%; SARS PLP yeast: -27%; AmpC detergent: -3%; RE007 growth inh: -4%; AmpC inh no detg: 10µM*

Results for CCC(Sc1nnc(C)n2c1cc1occc12)C(=O)Nc1ccccc1OC (stereo not drawn) ?
Tb PYK inh: -2%; Sm TGR inh: 11%; AmpC detergent: -1%

Results for O=C(CCN1CCCCC1c1cccnc1)NCc1ccccc1 (stereo not drawn) ?
Tb PYK inh: -16%; Sm TGR inh: 35µM*; SARS PLP yeast: 5%; AmpC detergent: -13%; RE007 growth inh: 5%; AmpC inh no detg: -9%

Results for COc1ccc(C(C[N+](=O)[O-])c2c(-c3ccccc3)cc3ccccn23)cc1 (stereo not drawn) ?
Tb PYK inh: 2%; Sm TGR inh: -30%; SARS PLP yeast: 13%; AmpC detergent: 7%; RE007 growth inh: inconclusive; AmpC inh no detg: -12%

What do the screens show for `CCC1=NN2C(=N)/C(=C\c3cccn3-c3ccc(OC)cc3)C(=O)N=C2S1`?
Tb PYK inh: 4%; Sm TGR inh: 2%; SARS PLP yeast: -9%; AmpC detergent: inconclusive; RE007 growth inh: -5%; AmpC inh no detg: -53%

Results for CCc1ccc2oc(C(=O)NCc3ccccc3)cc(=O)c2c1 ?
Tb PYK inh: -4%; Sm TGR inh: 23%; AmpC detergent: 6%

How did Cc1ccc2c(c1)C=CC(C#N)N2C(=O)c1ccccc1 (stereo not drawn) do in these assays?
Tb PYK inh: 1%; Sm TGR inh: 4%; SARS PLP yeast: 11µM*; AmpC detergent: -1%; RE007 growth inh: -3%; AmpC inh no detg: -29%

How did COc1cc(Cl)c(C)cc1NC(=O)c1nn(C)c2c1CSc1ccccc1-2 do in these assays?
Tb PYK inh: 4%; Sm TGR inh: 6%; AmpC detergent: 10%

What do the screens show for `O=C(c1ccco1)N(CCC(c1ccccc1)c1ccco1)Cc1ccco1` (stereo not drawn)?
Tb PYK inh: -7%; Sm TGR inh: 10µM*; SARS PLP yeast: -9%; AmpC detergent: -8%; RE007 growth inh: 33%; AmpC inh no detg: -21%

How did COc1cccc(N2C(=O)C(CC(=O)Nc3ccc(F)cc3)N(CCC3=CCCCC3)C2=O)c1 (stereo not drawn) do in these assays?
Tb PYK inh: 4%; Sm TGR inh: -3%; AmpC detergent: 2%

Results for Cc1cccc(CC(=O)Nc2cc(C)c3c(=O)oc4ccccc4c3n2)c1 ?
Tb PYK inh: -1%; Sm TGR inh: 1%; SARS PLP yeast: 2%; AmpC detergent: inconclusive; RE007 growth inh: -1%; AmpC inh no detg: -14%

What do the screens show for `COc1cc(C(CC(=O)NCc2ccccc2Cl)N2Cc3ccccc3C2=O)cc(OC)c1OC` (stereo not drawn)?
Tb PYK inh: 5%; Sm TGR inh: -3%; AmpC detergent: -4%

How did Cc1c([N+](=O)[O-])c2ccc(O)cc2n1-c1ccccc1 do in these assays?
Tb PYK inh: 3%; Sm TGR inh: -14%; SARS PLP yeast: 0%; AmpC detergent: -1%; RE007 growth inh: -6%; AmpC inh no detg: -21%

How did CC(C)(C)NC(=S)NCc1ccco1 do in these assays?
Tb PYK inh: -6%; Sm TGR inh: 25µM*; SARS PLP yeast: -28%; AmpC detergent: inconclusive; RE007 growth inh: 6%; AmpC inh no detg: -46%

Results for O=C1C(Cl)=C(N2CCCCCC2)C(=O)N1c1ccc(Cl)cc1 ?
Tb PYK inh: -4%; Sm TGR inh: -19%; SARS PLP yeast: -4%; AmpC detergent: -6%; RE007 growth inh: -25%; AmpC inh no detg: -35%

Results for Cc1ccc(C(=O)NC(=S)Nc2ccc(-c3ccc(CO)o3)cc2)cc1 ?
Tb PYK inh: -4%; Sm TGR inh: inconclusive; SARS PLP yeast: -3%; AmpC detergent: 6%; RE007 growth inh: 6%; AmpC inh no detg: 25µM*

How did C/C(CCc1oc2ccccc2c1-c1ccc(C)o1)=N/O do in these assays?
Tb PYK inh: -12%; Sm TGR inh: 20µM*; SARS PLP yeast: -18%; AmpC detergent: -9%; RE007 growth inh: -20%; AmpC inh no detg: -1%

What do the screens show for `CCC(OC(=O)c1ccco1)C(=O)NCc1ccco1` (stereo not drawn)?
Tb PYK inh: 1%; Sm TGR inh: 0%; SARS PLP yeast: -1%; AmpC detergent: inconclusive; RE007 growth inh: 12%; AmpC inh no detg: 14%

Results for CN1CCN2c3ccccc3CC3(C(=O)N(C)C(=O)N(C)C3=O)C2C1 (stereo not drawn) ?
Tb PYK inh: -2%; Sm TGR inh: -5%; SARS PLP yeast: 0%; AmpC detergent: -2%; RE007 growth inh: 1%; AmpC inh no detg: -7%

What do the screens show for `COc1ccc(S(=O)(=O)N2Cc3ccccc3CC2C(=O)Nc2cccc(C)c2)cc1OC` (stereo not drawn)?
Tb PYK inh: -3%; Sm TGR inh: 4%; AmpC detergent: 23%

What do the screens show for `CCOC(=O)Nc1ccc(NCc2ccc(F)cc2)nc1N`?
Tb PYK inh: 32µM*!; Sm TGR inh: 3.2µM*; AmpC detergent: inconclusive; RE007 growth inh: -12%; AmpC inh no detg: 9%

Bioassay records: PubChem BioAssay, National Center for Advancing Translational Sciences (NCATS)
